# Test results as given in the supplement of paper PMC8728848.
# The full list was thinned out, with the strongest signals kept by preference.
# B1: Epa19 (Candida glabrata) (protein)
# chain: MGSSHHHHHHSSGLVPRGSHMASSKDPTRFPIGCSPQVLKTQPGLAVKLYSYGHPVPGCSYITYQYPDFPRSGYKKERKLADITGVNGKIDIDLKPNDPCRVLTGHLPSNYNYPDTLTYTNFTMILYGYFQPKVTGYHTFNLEADDLLFMNLGAGNAFDCCKAESTLDNFGNYQSYSLWGSDYAKANITVFLVSGVYYPIRLFYVNRDNNAVIDFSFTTEFDKEKVHDFTSYFFSASDGEQCPGSV
# How the values were obtained:
# Assay in all cases: glycan array binding signal (z-score within array); higher = stronger binding
# Conditions in all cases: glycan notation: IUPAC condensed, linker removed
# [1] = target: GalNAc(b1-3)Gal(a1-4)Gal(b1-4)GlcNAc
# In short: (§1)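 The binding signal is a Z-score computed within each array. Data were drawn from 3228 arrays in the Consortium for Functional Glycomics database, restricted to those with a known protein sequence. Scores were averaged over arrays of the same protein sequence at different concentrations or buffers, and over linkers, and negative values can be taken as non-binding.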
# [2] = target: GalNAc(b1-3)Gal(a1-6)Gal(b1-4)Glc
# In short: as §1
# [3] = target: Glc(a1-4)Glc(a1-4)Glc(a1-4)Glc
# In short: as §1
# [4] = target: GlcNAc(a1-4)Gal(b1-4)GlcNAc(b1-3)Gal(b1-4)GlcNAc(b1-3)Gal(b1-4)GlcNAc
# In short: as §1
# GlcNAc(b1-3)Gal = target: GlcNAc(b1-3)Gal
# In short: as §1
# GlcNAc(b1-3)Gal(b1-4)Glc = target: GlcNAc(b1-3)Gal(b1-4)Glc
# In short: as §1
# [5] = target: GlcNAc(b1-3)Gal(b1-4)GlcNAc
# In short: as §1
# [6] = target: GlcNAc(b1-3)Gal(b1-4)GlcNAc(b1-3)Gal(b1-4)GlcNAc(b1-2)[GlcNAc(b1-3)Gal(b1-4)GlcNAc(b1-3)Gal(b1-4)GlcNAc(b1-6)]Man(a1-6)[GlcNAc(b1-3)Gal(b1-4)GlcNAc(b1-3)Gal(b1-4)GlcNAc(b1-2)Man(a1-3)]Man(b1-4)GlcNAc(b1-4)[Fuc(a1-6)]GlcNAc
# In short: as §1
# [7] = target: GlcNAc(b1-3)Gal(b1-4)GlcNAc(b1-3)Gal(b1-4)GlcNAc(b1-3)Gal(b1-4)GlcNAc(b1-2)[GlcNAc(b1-3)Gal(b1-4)GlcNAc(b1-3)Gal(b1-4)GlcNAc(b1-3)Gal(b1-4)GlcNAc(b1-6)]Man(a1-6)[GlcNAc(b1-3)Gal(b1-4)GlcNAc(b1-3)Gal(b1-4)GlcNAc(b1-3)Gal(b1-4)GlcNAc(b1-2)Man(a1-3)]Man(b1-4)GlcNAc(b1-4)[Fuc(a1-6)]GlcNAc
# In short: as §1
# [8] = target: GlcNAc(b1-3)Gal(b1-4)GlcNAc(b1-3)Gal(b1-4)GlcNAc(b1-3)Gal(b1-4)GlcNAc(b1-3)Gal(b1-4)GlcNAc(b1-2)[GlcNAc(b1-3)Gal(b1-4)GlcNAc(b1-3)Gal(b1-4)GlcNAc(b1-3)Gal(b1-4)GlcNAc(b1-3)Gal(b1-4)GlcNAc(b1-6)]Man(a1-6)[GlcNAc(b1-3)Gal(b1-4)GlcNAc(b1-3)Gal(b1-4)GlcNAc(b1-3)Gal(b1-4)GlcNAc(b1-3)Gal(b1-4)GlcNAc(b1-2)Man(a1-3)]Man(b1-4)GlcNAc(b1-4)[Fuc(a1-6)]GlcNAc
# In short: as §1
# [9] = target: GlcNAc(b1-4)GlcNAc(b1-4)GlcNAc
# In short: as §1
# [10] = target: GlcNAc(b1-6)Gal(b1-4)GlcNAc
# In short: as §1
# Kdn(a2-6)Gal(b1-4)GlcNAc = target: Kdn(a2-6)Gal(b1-4)GlcNAc
# In short: as §1
# [11] = target: Man(a1-2)Man(a1-6)[Man(a1-3)]Man(a1-6)[Man(a1-2)Man(a1-2)Man(a1-3)]Man(b1-4)GlcNAc(b1-4)GlcNAc
# In short: as §1
# Man(a1-6)Man = target: Man(a1-6)Man
# In short: as §1
# [12] = target: Neu5Ac(a2-3)Gal(b1-3)GlcNAc(b1-2)Man
# In short: as §1
# [13] = target: Neu5Ac(a2-3)Gal(b1-3)[GlcNAc(b1-6)]GalNAc
# In short: as §1
# [14] = target: Neu5Ac(a2-3)Gal(b1-3)[Neu5Ac(a2-6)]GlcNAc(b1-3)[Fuc(a1-3)[Gal(b1-4)]GlcNAc(b1-6)]Gal(b1-4)Glc
# In short: as §1
# [15] = target: Neu5Ac(a2-3)Gal(b1-3)]Neu5Ac(a2-3)Gal(b1-4)]GlcNAc
# In short: as §1
# [16] = target: Neu5Ac(a2-3)Gal(b1-4)GlcNAc(b1-3)Gal(b1-4)GlcNAc(b1-3)Gal(b1-4)GlcNAc
# In short: as §1
# [17] = target: Neu5Ac(a2-3)Gal(b1-4)GlcNAc(b1-3)Gal(b1-4)[Fuc(a1-3)]GlcNAc
# In short: as §1
# [18] = target: Neu5Ac(a2-3)Gal(b1-4)[Fuc(a1-3)]GlcNAc(b1-3)GalNAc
# In short: as §1
# [19] = target: Neu5Ac(a2-3)[GalNAc(b1-4)]Gal(b1-4)Glc
# In short: as §1
# Neu5Ac(a2-6)Gal(b1-4)Glc = target: Neu5Ac(a2-6)Gal(b1-4)Glc
# In short: as §1
# [20] = target: Neu5Ac(a2-6)Gal(b1-4)GlcNAc
# In short: as §1
# [21] = target: Neu5Ac(a2-6)Gal(b1-4)GlcNAc(b1-3)Gal(b1-4)GlcNAc
# In short: as §1
# [22] = target: Neu5Ac(a2-6)Gal(b1-4)GlcNAc(b1-3)Gal(b1-4)GlcNAc(b1-3)Gal(b1-4)GlcNAc(b1-2)Man(a1-3)[Neu5Ac(a2-6)Gal(b1-4)GlcNAc(b1-3)Gal(b1-4)GlcNAc(b1-3)Gal(b1-4)GlcNAc(b1-2)Man(a1-6)]GalNAc
# In short: as §1
# Neu5Ac(a2-6)GalNAc = target: Neu5Ac(a2-6)GalNAc
# In short: as §1
# [23] = target: Neu5Ac(a2-8)Neu5Ac(a2-8)Neu5Ac(a2-8)Neu5Ac(a2-3)[GalNAc(b1-4)]Gal(b1-4)Glc
# In short: as §1
# Neu5Ac(b2-6)GalNAc = target: Neu5Ac(b2-6)GalNAc
# In short: as §1
# [24] = target: Neu5Gc(a2-3)Gal(b1-4)GlcNAc(b1-3)Gal(b1-4)GlcNAc(b1-2)Man(a1-3)[Neu5Gc(a2-3)Gal(b1-4)GlcNAc(b1-3)Gal(b1-4)GlcNAc(b1-2)Man(a1-6)]Man(b1-4)GlcNAc(b1-4)GlcNAc
# In short: as §1
# [25] = target: Neu5Gc(a2-8)Neu5Gc(a2-3)Gal(b1-4)GlcNAc
# In short: as §1
binder,measurement,setting,value
B1,glycan array binding signal (z-score),[1],-0.192
same,glycan array binding signal (z-score),[2],-0.525
same,glycan array binding signal (z-score),[3],0.084
same,glycan array binding signal (z-score),[4],-0.551
same,glycan array binding signal (z-score),GlcNAc(b1-3)Gal,-1.24
same,glycan array binding signal (z-score),GlcNAc(b1-3)Gal(b1-4)Glc,-0.077
same,glycan array binding signal (z-score),[5],-0.29
same,glycan array binding signal (z-score),[6],3.06
same,glycan array binding signal (z-score),[7],2.24
same,glycan array binding signal (z-score),[8],2.39
same,glycan array binding signal (z-score),[9],-0.295
same,glycan array binding signal (z-score),[10],0.368
same,glycan array binding signal (z-score),Kdn(a2-6)Gal(b1-4)GlcNAc,-0.099
same,glycan array binding signal (z-score),[11],-0.373
same,glycan array binding signal (z-score),Man(a1-6)Man,0.479
same,glycan array binding signal (z-score),[12],-1.47
same,glycan array binding signal (z-score),[13],-0.681
same,glycan array binding signal (z-score),[14],-0.06
same,glycan array binding signal (z-score),[15],1.09
same,glycan array binding signal (z-score),[16],0.026
same,glycan array binding signal (z-score),[17],-0.678
same,glycan array binding signal (z-score),[18],3.04
same,glycan array binding signal (z-score),[19],0.603
same,glycan array binding signal (z-score),Neu5Ac(a2-6)Gal(b1-4)Glc,-0.768
same,glycan array binding signal (z-score),[20],-0.869
same,glycan array binding signal (z-score),[21],-1.3
same,glycan array binding signal (z-score),[22],3.53
same,glycan array binding signal (z-score),Neu5Ac(a2-6)GalNAc,-0.465
same,glycan array binding signal (z-score),[23],-0.059
same,glycan array binding signal (z-score),Neu5Ac(b2-6)GalNAc,-0.238
same,glycan array binding signal (z-score),[24],-0.264
same,glycan array binding signal (z-score),[25],-0.386
